Measured values from ChEMBL document CHEMBL1961873, “Compounds: GSK PKIS; Assays: Nanosyn kinase panel” (2012).

Key:
[1] = biological target: Tyrosine-protein kinase receptor UFO (Homo sapiens) (UniProt P30530); details: at 1 µM
[2] = biological target: Tyrosine-protein kinase Blk (Homo sapiens) (UniProt P51451); details: at 0.1 µM
[3] = biological target: Tyrosine-protein kinase Blk (Homo sapiens) (UniProt P51451); details: at 1 µM
[4] = biological target: T1, Cytoplasmic tyrosine-protein kinase BMX (Homo sapiens) (UniProt P51813); details: at 0.1 µM
T1 sequence (whole entry): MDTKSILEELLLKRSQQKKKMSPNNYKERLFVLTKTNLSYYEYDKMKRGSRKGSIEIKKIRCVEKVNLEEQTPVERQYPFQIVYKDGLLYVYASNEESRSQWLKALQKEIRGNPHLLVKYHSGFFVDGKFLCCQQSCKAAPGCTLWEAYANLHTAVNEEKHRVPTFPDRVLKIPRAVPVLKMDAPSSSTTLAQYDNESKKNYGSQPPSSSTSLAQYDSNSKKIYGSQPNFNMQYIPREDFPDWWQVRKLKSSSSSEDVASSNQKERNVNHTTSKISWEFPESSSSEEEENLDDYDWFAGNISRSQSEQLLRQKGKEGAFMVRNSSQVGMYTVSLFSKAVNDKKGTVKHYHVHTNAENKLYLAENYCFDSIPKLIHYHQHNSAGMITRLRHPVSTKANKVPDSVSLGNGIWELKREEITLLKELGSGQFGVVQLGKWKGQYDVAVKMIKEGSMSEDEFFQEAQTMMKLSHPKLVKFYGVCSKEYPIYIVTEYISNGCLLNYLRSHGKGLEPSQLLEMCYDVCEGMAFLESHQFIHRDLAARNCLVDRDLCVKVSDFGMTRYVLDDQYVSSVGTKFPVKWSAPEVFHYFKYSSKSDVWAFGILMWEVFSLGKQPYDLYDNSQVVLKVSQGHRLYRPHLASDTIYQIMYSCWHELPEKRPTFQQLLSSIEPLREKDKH

[5] = biological target: T1, Cytoplasmic tyrosine-protein kinase BMX (Homo sapiens); details: at 1 µM
[6] = biological target: Protein-tyrosine kinase 6 (Homo sapiens) (UniProt Q13882); details: at 0.1 µM
Protein-tyrosine kinase 6 (Homo sapiens), sequence (Q13882 whole entry, looked up): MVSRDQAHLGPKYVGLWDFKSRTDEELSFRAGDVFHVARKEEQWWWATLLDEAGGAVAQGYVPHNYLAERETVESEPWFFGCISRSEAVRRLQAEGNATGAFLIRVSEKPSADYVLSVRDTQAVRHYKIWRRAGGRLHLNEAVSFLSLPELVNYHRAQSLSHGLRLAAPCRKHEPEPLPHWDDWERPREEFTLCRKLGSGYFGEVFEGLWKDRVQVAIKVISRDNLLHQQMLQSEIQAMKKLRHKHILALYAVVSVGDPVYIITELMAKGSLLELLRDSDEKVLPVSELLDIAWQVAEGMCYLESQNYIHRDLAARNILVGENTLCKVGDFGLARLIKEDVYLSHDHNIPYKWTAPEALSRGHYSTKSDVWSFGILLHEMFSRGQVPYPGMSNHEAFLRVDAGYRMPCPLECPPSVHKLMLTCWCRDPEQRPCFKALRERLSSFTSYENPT

[7] = biological target: Protein-tyrosine kinase 6 (Homo sapiens) (UniProt Q13882); details: at 1 µM
[8] = biological target: Tyrosine-protein kinase BTK (Homo sapiens) (UniProt Q06187); details: at 0.1 µM
Tyrosine-protein kinase BTK (Homo sapiens), sequence (Q06187 whole entry): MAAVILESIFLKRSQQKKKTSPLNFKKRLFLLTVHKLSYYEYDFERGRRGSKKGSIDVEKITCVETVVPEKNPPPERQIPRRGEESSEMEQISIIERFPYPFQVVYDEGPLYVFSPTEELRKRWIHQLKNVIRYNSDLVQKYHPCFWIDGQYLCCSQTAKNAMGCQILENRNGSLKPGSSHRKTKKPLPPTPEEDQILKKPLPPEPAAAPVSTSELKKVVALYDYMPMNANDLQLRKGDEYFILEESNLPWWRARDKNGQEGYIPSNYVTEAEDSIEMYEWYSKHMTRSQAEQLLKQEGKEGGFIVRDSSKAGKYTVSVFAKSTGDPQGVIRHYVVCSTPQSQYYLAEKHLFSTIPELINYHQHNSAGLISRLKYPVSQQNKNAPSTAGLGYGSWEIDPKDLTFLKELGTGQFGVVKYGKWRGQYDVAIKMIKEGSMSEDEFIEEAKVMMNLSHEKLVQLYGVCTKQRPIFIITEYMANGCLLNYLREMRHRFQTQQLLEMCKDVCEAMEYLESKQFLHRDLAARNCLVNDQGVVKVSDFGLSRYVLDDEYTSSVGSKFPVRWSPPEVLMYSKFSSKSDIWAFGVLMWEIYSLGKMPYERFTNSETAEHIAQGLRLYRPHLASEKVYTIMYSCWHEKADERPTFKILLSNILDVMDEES

[9] = biological target: Tyrosine-protein kinase BTK (Homo sapiens) (UniProt Q06187); details: at 1 µM
[10] = biological target: Tyrosine-protein kinase CSK (Homo sapiens) (UniProt P41240); details: at 0.1 µM;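 further: value given is the averaged percent inhibition of CSK kinase activity, from the GSK PKIS kinase inhibitor set screening panel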
Tyrosine-protein kinase CSK (Homo sapiens), sequence (P41240 2-450 limits assumed): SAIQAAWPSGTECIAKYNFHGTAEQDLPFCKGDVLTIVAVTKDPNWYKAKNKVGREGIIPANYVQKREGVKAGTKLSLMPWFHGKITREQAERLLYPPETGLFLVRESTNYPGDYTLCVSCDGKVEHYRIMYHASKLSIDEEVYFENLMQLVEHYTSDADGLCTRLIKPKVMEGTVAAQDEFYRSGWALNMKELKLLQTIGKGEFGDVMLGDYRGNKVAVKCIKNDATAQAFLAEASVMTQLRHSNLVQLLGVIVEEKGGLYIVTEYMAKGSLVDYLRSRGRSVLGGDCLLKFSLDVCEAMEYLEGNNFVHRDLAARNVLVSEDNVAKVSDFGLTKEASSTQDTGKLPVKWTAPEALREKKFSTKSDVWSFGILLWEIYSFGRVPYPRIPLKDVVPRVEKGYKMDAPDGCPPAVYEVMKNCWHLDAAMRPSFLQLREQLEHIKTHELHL

Tyrosine-protein kinase Blk (Homo sapiens), sequence (P51451 2-505 limits assumed): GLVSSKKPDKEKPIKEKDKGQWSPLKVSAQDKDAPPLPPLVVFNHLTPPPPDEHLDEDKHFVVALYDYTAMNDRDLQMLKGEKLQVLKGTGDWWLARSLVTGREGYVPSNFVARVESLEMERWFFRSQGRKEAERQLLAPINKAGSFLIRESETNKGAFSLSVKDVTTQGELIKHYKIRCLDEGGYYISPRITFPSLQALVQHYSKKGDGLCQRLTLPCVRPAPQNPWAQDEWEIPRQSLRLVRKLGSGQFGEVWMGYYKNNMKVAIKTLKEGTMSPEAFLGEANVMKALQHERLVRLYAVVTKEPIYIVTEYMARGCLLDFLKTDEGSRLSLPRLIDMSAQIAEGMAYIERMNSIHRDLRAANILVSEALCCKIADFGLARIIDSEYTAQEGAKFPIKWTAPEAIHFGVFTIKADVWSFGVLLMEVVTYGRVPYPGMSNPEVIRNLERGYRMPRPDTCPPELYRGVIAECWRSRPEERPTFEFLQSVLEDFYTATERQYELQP
Tyrosine-protein kinase receptor UFO (Homo sapiens), sequence (P30530 whole entry): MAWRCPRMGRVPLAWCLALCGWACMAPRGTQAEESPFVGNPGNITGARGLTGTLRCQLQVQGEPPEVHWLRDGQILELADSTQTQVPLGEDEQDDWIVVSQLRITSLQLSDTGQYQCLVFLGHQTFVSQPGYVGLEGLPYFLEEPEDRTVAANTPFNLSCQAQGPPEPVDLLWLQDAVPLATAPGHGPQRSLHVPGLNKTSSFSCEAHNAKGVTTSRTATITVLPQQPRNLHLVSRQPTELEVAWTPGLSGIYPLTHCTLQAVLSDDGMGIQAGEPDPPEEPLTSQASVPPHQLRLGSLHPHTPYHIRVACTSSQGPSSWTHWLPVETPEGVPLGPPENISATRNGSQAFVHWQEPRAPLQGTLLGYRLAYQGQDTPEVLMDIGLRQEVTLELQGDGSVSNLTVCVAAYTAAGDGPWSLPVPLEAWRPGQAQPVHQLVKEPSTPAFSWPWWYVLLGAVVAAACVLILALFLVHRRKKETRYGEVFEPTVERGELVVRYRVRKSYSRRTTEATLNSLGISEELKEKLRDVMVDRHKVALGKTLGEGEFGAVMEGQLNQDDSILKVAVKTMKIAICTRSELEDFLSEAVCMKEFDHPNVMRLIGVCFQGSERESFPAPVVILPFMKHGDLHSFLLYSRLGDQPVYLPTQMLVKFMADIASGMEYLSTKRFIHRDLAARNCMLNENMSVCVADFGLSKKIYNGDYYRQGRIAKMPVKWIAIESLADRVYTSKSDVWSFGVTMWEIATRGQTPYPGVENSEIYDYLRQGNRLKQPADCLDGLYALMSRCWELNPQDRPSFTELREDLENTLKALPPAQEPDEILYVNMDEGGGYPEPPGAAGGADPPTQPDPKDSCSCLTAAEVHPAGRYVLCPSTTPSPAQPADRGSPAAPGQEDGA

Row | Compound | inhibition [1] [%] | inhibition [2] [%] | inhibition [3] [%] | inhibition [4] [%] | inhibition [5] [%] | inhibition [6] [%] | inhibition [7] [%] | inhibition [8] [%] | inhibition [9] [%] | inhibition [10] [%]
1 | COC(=O)Nc1nc2cc(Oc3cccc(NC(=O)Nc4cc(C(F)(F)F)ccc4F)c3)ccc2[nH]1 | 1.25 | -0.47 | 1.35 | 1.84 | -1.52 | -1.63 | -2.33 | -0.22 | -0.18 | -2.03
2 | COc1cc2ncn(-c3cc(OCc4ccccc4Cl)c(C(N)=O)s3)c2cc1OC | 2.44 | 1 | 23.1 | 1.94 | 4.4 | 0.65 | 7.77 | -0.87 | 1.14 | 0.5
3 | O=C1NC(=O)C(c2ccccc2Cl)=C1Nc1cccc(O)c1 | -1.28 | 1.66 | 4.61 | 2.35 | 4.21 | 3.64 | 2.79 | 0.01 | 1.37 | 1.31
4 | Cc1ccc(NC(=O)c2ccnc(N3CCCC3)c2)cc1-c1ccc(C(=O)NCC2CC2)cc1 | 1.21 | -1.39 | -0.22 | 2.83 | 4.79 | 4.19 | 3.04 | -3.6 | -2.42 | 2.53
5 | COc1cc(C=NNc2ncnc3c2cnn3-c2ccccc2)ccc1O | 10.6 | 10.3 | 65.5 | 3.92 | 21.9 | 2.93 | 14.2 | 1.25 | 2.34 | 4.22
6 | N#Cc1c(NC(=O)c2cccc3ccccc23)sc2c1CCCC2 | -1.11 | 1.28 | 2.44 | 3.61 | 2.91 | 3.4 | 3.17 | -1.4 | 0.24 | 0.06
7 | CC1=C(C(=O)Nc2ccc3[nH]ncc3c2)C(c2ccc(Cl)c(Cl)c2)CC(=O)N1 (stereo unspecified) | -5.55 | 1.97 | 18.3 | -1.91 | 2.22 | 3.17 | 3.02 | 0.53 | 3.13 | 1.65
8 | COc1ccc(-c2nn3ncccc3c2-c2ccnc(Nc3ccc(Cl)c(C(F)(F)F)c3)n2)cc1 | -2.97 | 1.79 | 2.85 | 2.75 | 2.33 | 3.82 | 4.81 | 0.66 | 0.36 | -0.37
9 | NC(=O)c1ccc(-c2nc(-c3ccccn3)c(-c3ccc4c(c3)OCO4)[nH]2)cc1 | -1.2 | 1.51 | 3.67 | 6 | 2.22 | 1.72 | 1.4 | -0.29 | 0.83 | 5.75
10 | CCn1c(-c2nonc2N)nc2ccncc21 | 1.22 | 0.68 | 2.01 | 3.88 | -0.38 | -0.74 | -3.65 | -0.43 | 1.46 | -1.68
11 | Nc1ncnc2occ(-c3ccc(NC(=O)Nc4cc(C(F)(F)F)cc(C(F)(F)F)c4)cc3)c12 | 22.1 | 2.66 | 36.5 | 4.42 | 49.9 | 1.52 | 2.35 | 2.44 | 9.01 | 3.53
12 | Cc1cc(O)cc(C)c1/C=C/c1cncc(-c2nn[nH]n2)c1 | -3.63 | 0.83 | 48.1 | 11.2 | 66.3 | 29.6 | 86.3 | -0.39 | 7.14 | 8.08
13 | CS(=O)(=O)CCNCc1ccc(-c2ccc3ncnc(Nc4ccc(OCc5ccccc5)c(Cl)c4)c3c2)o1 | 1.26 | 0.85 | 7.53 | 0.69 | 4.31 | 0.7 | 14.7 | -0.28 | 0.13 | 0.67
14 | COc1ccc2cc(-c3c(-c4ccncc4)nc(-c4ccc([S+](C)[O-])cc4)n3C)ccc2c1 (stereo unspecified) | -3.32 | 1.88 | 6.67 | 4.9 | 3.64 | 8.25 | 42 | 0.83 | 1.4 | 1.52
15 | Nc1ncnc2occ(-c3ccc(NC(=O)Nc4cccc(C(F)(F)F)c4)cc3)c12 | 45.3 | 7.81 | 49.1 | 20.4 | 71.3 | 2.23 | 7.46 | 0.15 | 6.68 | 7.62
16 | CC(=O)Nc1cccc(C#Cc2cncnc2Nc2ccc(OCc3cccc(F)c3)c(Cl)c2)n1 | 1.38 | 1.94 | 1.82 | 1.43 | 0.97 | -2.54 | 1.12 | 0.29 | 0.86 | -1.09
17 | COc1cc2ncn(-c3cc(OCc4ccccc4C(F)(F)F)c(C(N)=O)s3)c2cc1OC | -1.95 | 1.67 | 17.8 | 4.67 | 8.1 | 3.25 | 5.16 | -3.7 | -1.82 | 3.11

Row | Compound | inhibition [1] [%] | inhibition [2] [%] | inhibition [3] [%] | inhibition [4] [%] | inhibition [5] [%] | inhibition [6] [%] | inhibition [7] [%] | inhibition [8] [%] | inhibition [9] [%] | inhibition [10] [%]
18 | CCCN1CCC=C(c2ccc(Nc3nc(Nc4ccccc4C(N)=O)c4cc[nH]c4n3)c(C)c2)C1 | 58.1 | 1.84 | 9.78 | 3.95 | 7.54 | 1.91 | 17.4 | -2.03 | -0.62 | -1.32
19 | COc1cc(C)c(NC(=O)CN(C)C)cc1Nc1nc(Nc2cccc(F)c2C(N)=O)c2cc[nH]c2n1 | 63.7 | 0.68 | 4.45 | 0.07 | 2.64 | 3.06 | 23.8 | 0.31 | 0.16 | 1.05
20 | O=C1Nc2ccc(C(=O)c3ccco3)cc2C1=Cc1cc(Cl)c(O)c(Cl)c1 | -5.53 | 3.04 | 19.1 | -1.7 | 5.27 | 4.83 | 6.88 | 1.4 | 1.76 | 6.31
21 | Nc1nc(-c2ccc3c(c2)C(=Cc2cc(Br)c(O)c(Br)c2)C(=O)N3)cs1 | 2.96 | -4.1 | 5.56 | -0.96 | -0.09 | -1.42 | 0.1 | -1.45 | -0.23 | -4.69
22 | CN1CCC(C(=O)Nc2n[nH]c3nnc(-c4ccccc4)cc23)CC1 |  | 3.19 | 1.79 | 4.52 | 3.87 | 4.01 | 6.78 | -0.63 | -0.24 | 4.02
23 | O=C1NC(=O)C(N2CCc3ccccc32)=C1c1ccc(Cl)cc1 | -2.89 | 2.66 | 4.59 | -0.48 | 5.82 | 4.84 | 4.71 | 0.29 | 0.58 | 3.38
24 | Nc1nc(-c2ccccn2)c(-c2ccc3ncccc3n2)s1 | -4.26 | 2.58 | 1.8 | -0.49 | 3.73 | 2.76 | 7.02 | 1.06 | 0.04 | 9.09
25 | CC1=C(C(=O)Nc2ccc3[nH]ncc3c2)C(c2ccc(F)cc2)NC(=O)N1 (stereo unspecified) | -2.9 | 0.5 | 3.91 | -3.23 | 1.24 | 1.78 | 5.55 | -0.15 | -1.83 | 0.78
26 | COc1ccc(-c2coc3ncnc(N)c23)cc1 | -2.11 | 1.6 | 5.06 | 7.73 | 6.07 | 3.81 | 11.8 | 0.04 | 2.7 | 2.45
27 | Cn1cc(C=C2C(=O)Nc3cccnc32)c2ccccc21 | 19.1 |  |  | 3.27 | 4.89 | 0.63 | 2.28 | 1.87 | 3.46 | 1.5
28 | CS(=O)(=O)CCNCc1ccc(-c2ccc3ncnc(Nc4ccc(OCc5cccc(F)c5)c(C(F)(F)F)c4)c3c2)o1 | -5.02 | 2.7 | 3.9 | 3.53 | 3.77 | 4.08 | 5.42 | 0.73 | -0.77 | 2.85
29 | CS(=O)(=O)CCN(CC#N)Cc1ccc(-c2ccc3ncnc(Nc4ccc(OCc5cccc(F)c5)c(Cl)c4)c3c2)o1 | -5.07 | -2.59 | -2.7 | 1.65 | 3.9 | 2.35 | 4.81 | -4.96 | -5.01 | 3.24
30 | Cc1nnc(-c2ccc(C)c(-c3ccc(C(=O)Nc4cccc(C#N)c4)cc3)c2)o1 |  | 2.41 | 3.76 | 4.54 | 2.78 | 2.27 | 2.95 | -0.22 | 1.88 | 0.99
31 | CN(C)c1cc2c(Nc3ccc4nc(Cc5ccccc5)[nH]c4c3)ncnc2cn1 | -3.19 | 5.31 | 26.3 | 1.17 | 21.5 | 4.68 | 6.35 | 1.64 | 4.82 | 17.4
32 | CCc1cccc(NC(=O)Nc2ccc(Oc3ccc4nc(NC(=O)OC)[nH]c4c3)cc2)c1 | 25.5 | 2.34 | 0.6 | -1.67 | 1.67 | 1.3 | 1.76 | 1.67 | 1.57 | 4.01
33 | CNC(=O)c1cncc(/C=C/c2c(Cl)cccc2Cl)c1 | -1.76 | -1.91 | 5.69 | 4.95 | 22.8 | 13.5 | 56 | -3.87 | 0.37 | 0.49
34 | CCn1c(-c2nonc2N)nc2cncc(C(=O)N3CCNCC3)c21 | -9.66 | 2.72 | 4.31 | 6.75 | 8.89 | 4.01 | 5.31 | -1.34 | 1.16 | 4.39
